Reference: PubChem BioAssay (Tox21)
“And” between values parts separate entries of the source, which are not always exact repeats. Equal values may be shown once. More than one record can exist for a structure, and the calls need not agree. The source made the active and inactive calls. A call without a number means that no potency is given here. Unless noted, the call rests on the fitted dose curve; in most records, active means well fitted curve in the direction sought with a large enough effect in the repeat runs; inconclusive means weak or mixed curves; inactive means no such curve, though single readings can be large; an effect the other way counts as inactive or inconclusive.

Assays:
[1] = qHTS assay for identifying genotoxic compounds that show differential cytotoxicity against isogenic chicken DT40 cell lines with known DNA damage response pathways - Rad54/Ku70 mutant cell line (AID 743015); further: nearly all actives have a fitted effect of over 60% in size; further: potency means the concentration at half of the fitted maximal effect
[2] = qHTS assay to identify small molecule antagonists of the androgen receptor (AR) signaling pathway using the MDA cell line - cell viability counter screen (AID 743041; further: nearly all actives have a fitted effect of over 45% in size)
Method in brief: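 Using the breast carcinoma line MDA-kb2 AR-luc, test chemicals were co-incubated with R1881 for 16 h; CellTiter-Fluor reagent, added at 15.5 h, provided a fluorescence measure of live cells.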

[3] = molecular target: Androgen receptor (Homo sapiens) (UniProt P10275); test: qHTS assay to identify small molecule antagonists of the androgen receptor (AR) signaling pathway using the MDA cell line (AID 743042; further: nearly all actives have a fitted effect of over 55% in size)
Method in brief: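 Antagonist mode: compounds plus R1881 agonist added to MDA-kb2 AR-luc cells, incubated 16 h at 37C. Luciferase reporter luminescence quantified, with multiplexed CellTiter-Fluor readout for cell viability.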

[4] = qHTS assay to identify small molecule antagonists of the thyroid receptor (TR) signaling pathway (AID 743065); further: nearly all actives have a fitted effect of over 55% in size; further: potency means the concentration at half of the fitted maximal effect
Method in brief: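 Antagonism measured as loss of luciferase signal in GH3 cells stably carrying a TRE-luciferase reporter, co-treated with compound and T3 (1 nM final) for 23.5 h at 37 C. Viability was read in the same well by CellTiter-Fluor.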

[5] = test system: thyroid hormone receptor (rat, GH3 cells); test: qHTS assay to identify small molecule agonists of the thyroid receptor (TR) signaling pathway (AID 743066; calls by dose curve)
[6] = qHTS assay to identify small molecule antagonists of the estrogen receptor alpha (ER-alpha) signaling pathway - cell viability counter screen (AID 743074; calls by dose curve; further: nearly all actives have a fitted effect of over 45% in size)
[7] = qHTS assay to identify small molecule antagonists of the estrogen receptor alpha (ER-alpha) signaling pathway using the BG1 cell line - cell viability counter screen (AID 743081);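 further: compound given together with 17beta-estradiol as the ER stimulus; series mostly up to about 70 µM; nearly all actives have a fitted effect of over 45% in size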
[8] = molecular target: Aromatase (Homo sapiens) (UniProt P11511); test: qHTS assay to identify aromatase inhibitors (AID 743083); further: series mostly up to about 70 µM; nearly all actives have a fitted effect of over 55% in size
[9] = qHTS assay for identifying genotoxic compounds that show differential cytotoxicity against isogenic chicken DT40 cell lines with known DNA damage response pathways - wild type cell line (AID 743012); further: nearly all actives have a fitted effect of over 60% in size; further: potency means the concentration at half of the fitted maximal effect
Method in brief: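 Endpoint: CellTiter-Glo luminescence, 30 min RT. Cells: wild type DT40, 300/well. Exposure: compounds in DMSO, 40 h, 37 C/5% CO2, after ~0.5 h pre-incubation.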

[10] = qHTS assay for identifying genotoxic compounds that show differential cytotoxicity against isogenic chicken DT40 cell lines with known DNA damage response pathways - Rev3 mutant cell line (AID 743014); further: nearly all actives have a fitted effect of over 55% in size; further: potency means the concentration at half of the fitted maximal effect
[11] = qHTS assay to identify small molecule antagonists of the androgen receptor (AR) signaling pathway - cell viability counter screen (AID 743033; further: nearly all actives have a fitted effect of over 45% in size)
[12] = qHTS assay to identify small molecule antagonists of the thyroid receptor (TR) signaling pathway - cell viability counter screen (AID 743064); further: nearly all actives have a fitted effect of over 50% in size; further: potency means the concentration at half of the fitted maximal effect
Method in brief: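 GH3.TRE-Luc cells, 4 h pre-plating; cpd + T3 1 nM final; 37 °C 23.5 h; CellTiter-Fluor 30 min; fluorescence read.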

[13] = molecular target: Estrogen receptor (Homo sapiens) (UniProt P03372); test: qHTS assay to identify small molecule antagonists of the estrogen receptor alpha (ER-alpha) signaling pathway (AID 743069; active means well fitted curve in the direction sought with a large enough effect in the signal ratio in the repeat runs, not every such curve was filed as active; inconclusive means weak or mixed curves, or effect the other way; inactive means no such curve, though single readings can be large or run the other way; the % refers to the signal ratio)
Method in brief: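 Fluorescence intensity from a beta-lactamase FRET substrate served as the read-out. Cells: HEK293 with stably integrated ER-alpha-UAS-bla reporter. Agonist 17beta-estradiol was co-added with compounds; incubation 18 hr at 37C, substrate 2 hr at room temperature.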

[14] = molecular target: Estrogen receptor (Homo sapiens) (UniProt P03372); test: qHTS assay to identify small molecule agonists of the estrogen receptor alpha (ER-alpha) signaling pathway (AID 743075; calls by dose curve; further: potency means the concentration at half of the fitted maximal effect)
[15] = molecular target: Estrogen receptor (Homo sapiens) (UniProt P03372); test: qHTS assay to identify small molecule agonists of the estrogen receptor alpha (ER-alpha) signaling pathway using the BG1 cell line (AID 743079); further: nearly all actives have a fitted effect of over 20% in size; further: potency means the concentration at half of the fitted maximal effect
[16] = qHTS assay to identify small molecule antagonists of the estrogen receptor alpha (ER-alpha) signaling pathway using the BG1 cell line (AID 743080; calls by dose curve;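 further: BG1 cells stimulated with 17beta-estradiol alongside compound; nearly all actives have a fitted effect of over 25% in size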; further: potency means the concentration at half of the fitted maximal effect)
Method in brief: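 Luciferase inhibition measured with ONE-Glo after 30 min at RT in BG1Luc4E2 cells given test compounds and 17beta-estradiol for 21.5 h at 37 C; CellTiter-Fluor viability read in the same wells beforehand.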

Aromatase (Homo sapiens), sequence (P11511 whole entry, looked up): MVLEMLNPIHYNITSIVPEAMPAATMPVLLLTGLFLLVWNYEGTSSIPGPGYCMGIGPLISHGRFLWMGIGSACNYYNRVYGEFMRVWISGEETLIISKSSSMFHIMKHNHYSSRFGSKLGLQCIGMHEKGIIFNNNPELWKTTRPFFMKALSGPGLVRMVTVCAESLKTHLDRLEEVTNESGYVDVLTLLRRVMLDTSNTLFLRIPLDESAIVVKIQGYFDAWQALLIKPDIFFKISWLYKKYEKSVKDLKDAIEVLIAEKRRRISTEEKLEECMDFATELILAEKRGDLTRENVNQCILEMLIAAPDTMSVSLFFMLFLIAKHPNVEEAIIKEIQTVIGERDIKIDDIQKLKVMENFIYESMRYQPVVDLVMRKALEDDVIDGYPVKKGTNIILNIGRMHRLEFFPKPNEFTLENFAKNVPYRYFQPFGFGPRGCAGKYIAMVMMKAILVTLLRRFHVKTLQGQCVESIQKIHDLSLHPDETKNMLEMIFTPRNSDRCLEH
Estrogen receptor (Homo sapiens), sequence (P03372 whole entry, looked up): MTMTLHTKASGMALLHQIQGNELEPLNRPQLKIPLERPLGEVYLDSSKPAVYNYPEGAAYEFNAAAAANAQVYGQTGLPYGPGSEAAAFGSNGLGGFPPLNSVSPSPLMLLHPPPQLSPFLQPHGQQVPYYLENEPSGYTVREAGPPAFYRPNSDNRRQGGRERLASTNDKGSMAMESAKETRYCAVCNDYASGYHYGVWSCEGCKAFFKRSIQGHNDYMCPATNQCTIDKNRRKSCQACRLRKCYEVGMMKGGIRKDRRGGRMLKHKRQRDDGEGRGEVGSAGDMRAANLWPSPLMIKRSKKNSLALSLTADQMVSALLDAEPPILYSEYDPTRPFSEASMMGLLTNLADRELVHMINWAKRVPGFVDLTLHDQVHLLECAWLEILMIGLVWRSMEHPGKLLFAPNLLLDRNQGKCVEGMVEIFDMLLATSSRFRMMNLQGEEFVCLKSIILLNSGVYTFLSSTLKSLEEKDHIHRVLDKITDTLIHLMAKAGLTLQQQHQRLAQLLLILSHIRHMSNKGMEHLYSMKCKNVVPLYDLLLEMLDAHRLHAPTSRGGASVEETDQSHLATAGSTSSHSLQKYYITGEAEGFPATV
Androgen receptor (Homo sapiens), sequence (P10275 whole entry, looked up): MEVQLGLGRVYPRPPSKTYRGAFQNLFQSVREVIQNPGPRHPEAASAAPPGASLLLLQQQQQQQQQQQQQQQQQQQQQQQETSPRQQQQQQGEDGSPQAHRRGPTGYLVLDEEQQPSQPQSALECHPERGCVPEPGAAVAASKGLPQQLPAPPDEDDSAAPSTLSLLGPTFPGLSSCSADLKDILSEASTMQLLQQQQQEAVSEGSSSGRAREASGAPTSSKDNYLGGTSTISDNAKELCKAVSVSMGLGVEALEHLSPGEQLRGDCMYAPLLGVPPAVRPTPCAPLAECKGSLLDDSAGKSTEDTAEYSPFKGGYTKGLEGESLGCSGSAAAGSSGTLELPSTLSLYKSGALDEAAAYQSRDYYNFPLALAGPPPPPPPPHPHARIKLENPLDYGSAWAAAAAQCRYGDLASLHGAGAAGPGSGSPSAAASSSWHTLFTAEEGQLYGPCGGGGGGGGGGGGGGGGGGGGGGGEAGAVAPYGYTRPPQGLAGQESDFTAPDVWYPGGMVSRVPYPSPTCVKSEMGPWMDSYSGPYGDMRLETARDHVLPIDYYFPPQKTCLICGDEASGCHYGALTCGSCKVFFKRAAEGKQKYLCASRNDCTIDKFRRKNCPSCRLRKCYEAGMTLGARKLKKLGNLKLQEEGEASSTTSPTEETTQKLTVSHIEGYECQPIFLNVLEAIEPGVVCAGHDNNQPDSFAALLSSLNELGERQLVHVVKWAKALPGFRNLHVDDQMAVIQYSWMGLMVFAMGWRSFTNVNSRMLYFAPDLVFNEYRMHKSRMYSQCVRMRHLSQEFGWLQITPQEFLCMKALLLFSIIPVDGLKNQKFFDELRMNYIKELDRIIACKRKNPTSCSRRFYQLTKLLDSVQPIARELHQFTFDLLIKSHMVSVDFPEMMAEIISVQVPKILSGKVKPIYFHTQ

Row | Structure (SMILES) | Potency [1] | Potency [2] | Potency [3] | Potency [4] | Potency [5] | Potency [6] | Potency [7] | Potency [8] | Potency [9] | Potency [10] | Potency [11] | Potency [12] | Potency [13] | Potency [14] | Potency [15] | Potency [16]
1 | Nc1ccc(Cl)cc1N | 42.3 µM (active) | inactive | inactive | 24.3 µM (active) | inactive | inactive | inactive | inactive | – | – | – | – | – | – | – | –
2 | Cc1ccccc1[N+](=O)[O-] | inactive | inactive | – | inactive | inactive | inactive | inactive | inactive | inactive | inactive | inactive | inactive | inactive | inactive | inactive | inactive
3 | Clc1nc(Cl)nc(Cl)n1 | inactive and 13.7 µM (active) | inactive | – | inactive | inactive | inactive | inactive | inactive | 15.4 µM (active) | inactive and 15.4 µM (active) | inactive | inactive | inactive | inactive | – | inactive
4 | O=C(O)C(F)(F)C(F)(F)C(F)(F)C(F)(F)C(F)(F)C(F)(F)C(F)(F)F | inactive | inactive | – | inactive | inactive | inactive | inactive | inactive | inactive | inactive | inactive | inactive | – | – | – | –
5 | S=C1NCCN1 | inactive | inactive | – | inactive | inactive | inactive | inactive | inactive | inactive | inactive | inactive | – | – | – | – | –
6 | CCOC(=O)C(C)OC(=O)c1cc(Oc2ccc(C(F)(F)F)cc2Cl)ccc1[N+](=O)[O-] (stereo unspecified) | 21.7 µM (active) | inactive | – | – | inactive | inactive | inactive | inactive | 24.3 µM (active) | 27.3 µM (active) | inactive | inactive | – | inactive | – | 48.3 µM (active)
7 | Brc1ccc(Oc2cc(Br)c(Br)cc2Br)c(Br)c1 | inactive | inactive | – | – | inactive | inactive | inactive | inactive | inactive | inactive | inactive | 48.9 µM (active) | inactive | inactive | inactive and 61.6 µM (active) | inactive
8 | O=C(CCl)c1ccccc1 | 61.1 µM (active) | inactive | – | – | inactive | inactive | inactive | inactive | inactive and 68.6 µM (active) | 54.5 µM (active) | inactive | – | – | – | – | –
9 | NCc1cccnc1 | inactive | inactive | – | inactive | inactive | inactive | inactive | inactive | inactive | inactive | inactive | – | inactive | inactive | inactive | inactive
10 | Nc1cccnc1 | inactive | inactive | – | inactive | inactive | inactive | inactive | inactive | inactive | inactive | inactive | – | inactive | inactive | inactive | inactive
11 | CCC(C)(C)c1ccc(O)cc1 | inactive and 54.5 µM (active) | inactive | – | inactive | inactive | inactive | inactive | inactive | inactive and 54.5 µM (active) | inactive and 61.8 µM (active) and 30.6 µM (active) | inactive | inactive | inactive | inactive and 15.7 µM [inconclusive] (active) and 55 µM [activator] (active) | 17.4 µM (active) and 24.3 µM (active) | inactive
12 | Cc1ccc(N)c(N)c1 | 48.7 µM (active) and 21.7 µM (active) | inactive | – | 12.2 µM (active) and 19.3 µM (active) | inactive | inactive | inactive | – | 54.6 µM (active) and 17.2 µM (active) | 30.7 µM (active) and 21.7 µM (active) | inactive | – | – | – | – | –
13 | C[C@]12CCC(=O)C[C@@H]1CC[C@@H]1[C@@H]2CC[C@]2(C)[C@@H](O)CC[C@@H]12 | inactive | inactive | – | 48 µM (active) | inactive | inactive | inactive | inactive | 26.6 µM (active) and inactive | – | inactive | inactive | – | – | – | –
14 | C=CC(=O)OCCO | inactive and 43.3 µM (active) | inactive | – | inactive | inactive | inactive | inactive | – | – | inactive | inactive | inactive | – | – | – | –
15 | CC(C)(c1cc(Cl)c(O)c(Cl)c1)c1cc(Cl)c(O)c(Cl)c1 | inactive | inactive | – | 21.7 µM (active) and 48.6 µM (active) | – | – | inactive | inactive | inactive | inactive | – | inactive and 61.1 µM (active) | – | – | – | –
16 | CCCCCc1cc(O)cc(O)c1 | – | inactive | – | – | inactive | inactive | inactive | inactive | inactive | inactive | inactive | inactive | – | – | – | –
